Data from publication PMC7862700, “An all-to-all approach to the identification of sequence-specific readers for epigenetic DNA modifications on cytosine”.

molecular target: T1, EHF (Homo sapiens, UniProt Q9NZC4 1-300); assay: DAPPL (digital affinity profiling via proximity ligation, sequencing); 10 mM Tris-HCl pH 7.5, 50 mM NaCl, 1 mM DTT, 4% glycerol, room temperature, 30 min; GST-TFs on glutathione beads, 16-mer random dsDNA library, 0.1% formaldehyde crosslink after washing; high values mean tight binding; settings: protein: recombinant; tags: N-terminal GST; dsDNA, one strand shown
T1 sequence: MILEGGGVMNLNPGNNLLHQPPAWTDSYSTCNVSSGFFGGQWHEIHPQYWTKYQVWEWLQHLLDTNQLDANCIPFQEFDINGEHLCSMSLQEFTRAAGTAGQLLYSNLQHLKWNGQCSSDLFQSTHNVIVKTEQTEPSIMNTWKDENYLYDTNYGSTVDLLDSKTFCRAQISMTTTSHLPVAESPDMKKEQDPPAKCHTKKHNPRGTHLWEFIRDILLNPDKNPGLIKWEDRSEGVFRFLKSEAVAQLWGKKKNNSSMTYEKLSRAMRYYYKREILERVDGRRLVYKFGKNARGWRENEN
In short: (§1)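 The binding signal reported is, for every hexamer, its read frequency for a factor over its read frequency for the tag-only sample. Reads came from pools of yeast-expressed, GST-fused human transcription factors on glutathione beads, barcoded with DNA and mixed with that sample, which were incubated with 200 nmole of a random double-stranded 16-mer DNA library in Tris/NaCl/DTT/glycerol buffer at room temperature for 30 min. After washing, the pools were crosslinked with 0.1% formaldehyde, proximity-ligated with BsaI/T4 ligase for 1 h at 37 °C, PCR-amplified and sequenced on an Illumina NextSeq500.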

Sequence | binding signal
GTCCCG | 1.2 fold enrichment (6-mer frequency, TF over GST control)
ACCTGA | 1.09 fold enrichment (6-mer frequency, TF over GST control)
TACGCA | 1.26 fold enrichment (6-mer frequency, TF over GST control)
CACGCG | 1.2 fold enrichment (6-mer frequency, TF over GST control)
GTTCCC | 1.28 fold enrichment (6-mer frequency, TF over GST control)
CCACTG | 1.19 fold enrichment (6-mer frequency, TF over GST control)
TTATAG | 1.25 fold enrichment (6-mer frequency, TF over GST control)
CCGGCA | 1.4 fold enrichment (6-mer frequency, TF over GST control)
CTTTAG | 1.08 fold enrichment (6-mer frequency, TF over GST control)
TCCGGA | 2.86 fold enrichment (6-mer frequency, TF over GST control)
ATGTCA | 1.15 fold enrichment (6-mer frequency, TF over GST control)
AATTCT | 1.28 fold enrichment (6-mer frequency, TF over GST control)
TCTGAC | 1.3 fold enrichment (6-mer frequency, TF over GST control)
GAATCC | 1.14 fold enrichment (6-mer frequency, TF over GST control)
CGTCCC | 1.44 fold enrichment (6-mer frequency, TF over GST control)
TCTTCA | 1.14 fold enrichment (6-mer frequency, TF over GST control)
AACTAT | 1.36 fold enrichment (6-mer frequency, TF over GST control)
CGAAGC | 1.26 fold enrichment (6-mer frequency, TF over GST control)
CCTGCC | 1.39 fold enrichment (6-mer frequency, TF over GST control)
ATTGCT | 1.31 fold enrichment (6-mer frequency, TF over GST control)

molecular target: SPI1 (Homo sapiens, UniProt P17947 1-270); assay: as above; settings: protein: recombinant; tags: N-terminal GST; dsDNA, one strand shown
In short: as §1

Sequence | binding signal
TAGAAA | 1.11 fold enrichment (6-mer frequency, TF over GST control)
GTTTTG | 1.2 fold enrichment (6-mer frequency, TF over GST control)
TCCGTC | 1.28 fold enrichment (6-mer frequency, TF over GST control)
CAAACT | 1.12 fold enrichment (6-mer frequency, TF over GST control)
GACTAC | 1.12 fold enrichment (6-mer frequency, TF over GST control)
ACTCAT | 1.23 fold enrichment (6-mer frequency, TF over GST control)
TATAGA | 1.13 fold enrichment (6-mer frequency, TF over GST control)
TTAAAT | 1.12 fold enrichment (6-mer frequency, TF over GST control)
TCGTTC | 1.17 fold enrichment (6-mer frequency, TF over GST control)
TGTAGC | 1.17 fold enrichment (6-mer frequency, TF over GST control)
CACATT | 1.14 fold enrichment (6-mer frequency, TF over GST control)
CAGCTT | 1.19 fold enrichment (6-mer frequency, TF over GST control)
AATTCA | 1.29 fold enrichment (6-mer frequency, TF over GST control)
ATGGAC | 1.25 fold enrichment (6-mer frequency, TF over GST control)
TACTCG | 1.22 fold enrichment (6-mer frequency, TF over GST control)
TGGTAG | 1.03 fold enrichment (6-mer frequency, TF over GST control)
GGTACT | 1.19 fold enrichment (6-mer frequency, TF over GST control)
TAGAAG | 1.24 fold enrichment (6-mer frequency, TF over GST control)
CTAGGC | 1.07 fold enrichment (6-mer frequency, TF over GST control)
CGCTCT | 1.21 fold enrichment (6-mer frequency, TF over GST control)

Sequence | binding signal
GTCCCG | 1.21 fold enrichment (6-mer frequency, TF over GST control)
ACCTGA | 1.01 fold enrichment (6-mer frequency, TF over GST control)
TACGCA | 1.12 fold enrichment (6-mer frequency, TF over GST control)
CACGCG | 1.08 fold enrichment (6-mer frequency, TF over GST control)
GTTCCC | 1.71 fold enrichment (6-mer frequency, TF over GST control)
CCACTG | 1.16 fold enrichment (6-mer frequency, TF over GST control)
TTATAG | 1.2 fold enrichment (6-mer frequency, TF over GST control)
CCGGCA | 1.44 fold enrichment (6-mer frequency, TF over GST control)
CTTTAG | 1.28 fold enrichment (6-mer frequency, TF over GST control)
TCCGGA | 2.39 fold enrichment (6-mer frequency, TF over GST control)
ATGTCA | 1.08 fold enrichment (6-mer frequency, TF over GST control)
AATTCT | 1.27 fold enrichment (6-mer frequency, TF over GST control)
TCTGAC | 1.09 fold enrichment (6-mer frequency, TF over GST control)
GAATCC | 1.14 fold enrichment (6-mer frequency, TF over GST control)
CGTCCC | 1.23 fold enrichment (6-mer frequency, TF over GST control)
TCTTCA | 1.21 fold enrichment (6-mer frequency, TF over GST control)
AACTAT | 1.33 fold enrichment (6-mer frequency, TF over GST control)
CGAAGC | 1.2 fold enrichment (6-mer frequency, TF over GST control)
CCTGCC | 1.28 fold enrichment (6-mer frequency, TF over GST control)
ATTGCT | 1.1 fold enrichment (6-mer frequency, TF over GST control)

molecular target: SPIB (Homo sapiens, UniProt Q01892 1-262); assay: as above; settings: protein: recombinant; tags: N-terminal GST; dsDNA, one strand shown
Sequence (Q01892 whole entry): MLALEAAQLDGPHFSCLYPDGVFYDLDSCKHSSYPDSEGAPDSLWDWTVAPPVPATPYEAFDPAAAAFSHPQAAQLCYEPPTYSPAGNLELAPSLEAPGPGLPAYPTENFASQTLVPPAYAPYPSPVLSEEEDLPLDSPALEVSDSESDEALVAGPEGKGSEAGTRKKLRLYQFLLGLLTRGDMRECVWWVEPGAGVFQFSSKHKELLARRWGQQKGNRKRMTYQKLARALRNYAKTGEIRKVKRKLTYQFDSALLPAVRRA
In short: as §1

Sequence | binding signal
TAGAAA | 1.11 fold enrichment (6-mer frequency, TF over GST control)
GTTTTG | 1.23 fold enrichment (6-mer frequency, TF over GST control)
TCCGTC | 1.56 fold enrichment (6-mer frequency, TF over GST control)
CAAACT | 1.14 fold enrichment (6-mer frequency, TF over GST control)
GACTAC | 1.19 fold enrichment (6-mer frequency, TF over GST control)
ACTCAT | 1.35 fold enrichment (6-mer frequency, TF over GST control)
TATAGA | 1.07 fold enrichment (6-mer frequency, TF over GST control)
TTAAAT | 1.13 fold enrichment (6-mer frequency, TF over GST control)
TCGTTC | 1.23 fold enrichment (6-mer frequency, TF over GST control)
TGTAGC | 1.03 fold enrichment (6-mer frequency, TF over GST control)
CACATT | 1.12 fold enrichment (6-mer frequency, TF over GST control)
CAGCTT | 1.2 fold enrichment (6-mer frequency, TF over GST control)
AATTCA | 1.33 fold enrichment (6-mer frequency, TF over GST control)
ATGGAC | 1.38 fold enrichment (6-mer frequency, TF over GST control)
TACTCG | 1.18 fold enrichment (6-mer frequency, TF over GST control)
TGGTAG | 1.15 fold enrichment (6-mer frequency, TF over GST control)
GGTACT | 1.15 fold enrichment (6-mer frequency, TF over GST control)
TAGAAG | 1.24 fold enrichment (6-mer frequency, TF over GST control)
CTAGGC | 1.05 fold enrichment (6-mer frequency, TF over GST control)
CGCTCT | 1.16 fold enrichment (6-mer frequency, TF over GST control)

Sequence | binding signal
GTCCCG | 1.32 fold enrichment (6-mer frequency, TF over GST control)
ACCTGA | 1.1 fold enrichment (6-mer frequency, TF over GST control)
TACGCA | 1.1 fold enrichment (6-mer frequency, TF over GST control)
CACGCG | 1.2 fold enrichment (6-mer frequency, TF over GST control)
GTTCCC | 1.37 fold enrichment (6-mer frequency, TF over GST control)
CCACTG | 1.15 fold enrichment (6-mer frequency, TF over GST control)
TTATAG | 1.2 fold enrichment (6-mer frequency, TF over GST control)
CCGGCA | 1.53 fold enrichment (6-mer frequency, TF over GST control)
CTTTAG | 1.11 fold enrichment (6-mer frequency, TF over GST control)
TCCGGA | 2.69 fold enrichment (6-mer frequency, TF over GST control)
ATGTCA | 1.19 fold enrichment (6-mer frequency, TF over GST control)
AATTCT | 1.39 fold enrichment (6-mer frequency, TF over GST control)
TCTGAC | 1.25 fold enrichment (6-mer frequency, TF over GST control)
GAATCC | 1.11 fold enrichment (6-mer frequency, TF over GST control)
CGTCCC | 1.31 fold enrichment (6-mer frequency, TF over GST control)
TCTTCA | 1.27 fold enrichment (6-mer frequency, TF over GST control)
AACTAT | 1.29 fold enrichment (6-mer frequency, TF over GST control)
CGAAGC | 1.22 fold enrichment (6-mer frequency, TF over GST control)
CCTGCC | 1.43 fold enrichment (6-mer frequency, TF over GST control)
ATTGCT | 1.3 fold enrichment (6-mer frequency, TF over GST control)
